# Data: PubChem BioAssay (EPA / NIEHS)
# Calls of active or inactive are those of the source. The calls were made as follows: active = hit-call score of the fitted dose curve at least 0.9, where 1 is the maximum; inactive = score below 0.9.
# Assay: CCTE_Shafer_MEA_acute_per_network_burst_spike_number_mean: CCTE's Neural Acute Assay for Average Number of Spikes in a Network Burst, Shafer Lab (AID 2284019)
# Procedure: CCTE_Shafer_MEA_acute assay is conducted using Axion Biosystems 48 well microelectrode array (MEA) plates and Maestro recording system. Each well of the MEA plate contains a grid of 16 microelectrodes embedded in the culture surface. Electrically active cells, such as neurons, can be cultured over the electrodes, and electrical activity in these cells can be recorded extracellularly. The spontaneous firing of neurons is captured from each electrode on a microsecond timescale providing both temporally and spatially precise data. […] The CCTE_Shafer_MEA_acute assay uses primary cultures of rat cortical neurons. As these cultures mature over time, neural networks develop functional activity and form cohesive networks in which electrical activity can be highly coordinated. Baseline 40-minute recordings are made on days post-plating 13 or 15, followed by a secondary 40-minute recording after chemical exposure.CCTE_Shafer_MEA_acute_per_network_burst_spike_number_mean is a component of the CCTE_Shafer_MEA_acute assay. It measures the average number of spikes (action potential firings) in a network burst (temporally-clustered group of spikes across multiple electrodes) as the total number of spikes in a network burst divided by the number of network bursts during a recording in a microelectrode array (MEA) using Axion Biosystems Maestro 768 channel amplifier with the AxIS adaptive spike detector. The recordings before and after chemical treatment are used to calculate a percent change in the mean number of spikes in a network burst in each well.Data from the assay component CCTE_Shafer_MEA_acute_per_network_burst_spike_number_mean was analyzed into 1 assay endpoint. This assay endpoint, CCTE_Shafer_MEA_acute_per_network_burst_spike_number_mean, was analyzed in the negative analysis fitting direction relative to DMSO as the negative control and baseline of activity. Using a type of functional reporter, gain or loss-of-signal activity can be used to understand electrical activity.
# Spontaneous activity in the cortical cultures was recorded using an Axion Biosystems Maestro 768 channel amplifier and Axion Integrated Studios (AxIS) v1.8 (or later) software. The amplifier recorded from all channels simultaneously (gain = 1200 x; sampling rate = 12.5 kHz/channel): raw signals were filtered with a Butterworth band-pass filter (300-5000 Hz), which filters out slower local field potentials leaving only fast potentials, i.e., "spikes", arising from extracellular currents associated with action potentials (Pine 2006; Wheeler and Nam 2011). On-line spike detection of filtered signals was conducted with the AxIS adaptive spike detector, using a threshold of 8x the root mean squared (rms) noise on each channel. Any electrodes with rms noise levels greater than 5 uV were grounded (e.g., no data were recorded). Once grounded, an electrode was grounded for the duration of the experiment. All recordings were conducted at 37 C. Wells were deemed usable if on the day of the exposure >/= 10 electrodes were active (defined as >/= 5 spikes/min). On DIV 13 or 15, a minimum of three wells from one cortical culture preparation were treated with each compound (0.03-40 uM). Prior to recording baseline activity, each mwMEA plate was placed in the Maestro at 37 C and allowed to sit for 20 min while firing rates stabilized. Baseline activity (40 min) was recorded before the addition of each compound. An additional 40 min of spontaneous activity was recorded in the presence of each compound. Changes in network parameters relative to baseline were assessed following compound treatment.
SMILES,outcome,AC50
Clc1cccc(Cl)c1Cl,inactive,–
Cc1ccccc1OP(=O)(Oc1ccccc1C)Oc1ccccc1C,inactive,–
CC(C)(C)c1ccccc1O,inactive,–
CCCCOC(=O)COC(=O)c1ccccc1C(=O)OCCCC,inactive,–
N#Cc1cccnc1,inactive,–
Oc1ccc(Cc2ccc(O)cc2)cc1,inactive,–
CN(C)C(=S)S,inactive,–
O=C(Cc1ccccc1)OCCc1ccccc1,inactive,–
Cc1cc(C(F)(C(F)(F)F)C(F)(F)F)ccc1NC(=O)c1cccc(I)c1C(=O)NC(C)(C)CS(C)(=O)=O,–,5870 nM (active)
Oc1cc(Cl)c(Cl)cc1Cl,inactive,–
CS(=O)(=O)c1ccc(C(=O)C2C(=O)CCCC2=O)c(Cl)c1COCC(F)(F)F,inactive,–
OCCCCO,inactive,–
CCCCCCCCCCCCc1cccc(S(=O)(=O)O)c1,inactive,–
CC(C)[C@@H](Nc1ccc(C(F)(F)F)cc1Cl)C(=O)OC(C#N)c1cccc(Oc2ccccc2)c1 (stereo not given in full),–,415 nM (active)
CC1(C)[C@H](C(=O)O[C@H](C#N)c2cccc(Oc3ccccc3)c2)[C@@H]1/C=C(\Cl)C(F)(F)F,–,553 nM (active)
